TDP1 cell noCPT = qHTS for Inhibitors of human tyrosyl-DNA phosphodiesterase 1 (TDP1): qHTS in cells in absence of CPT. DT40 Tdp1-/- hTDP1 cells, no CPT, ATP luminescence, 48 h. Potency, µM (top dose mostly 46.2 µM), inactives show top-dose activity change, negative = growth inhibition, hits mostly inhibitors. 420,000 tested, 15% active. AID 686978, 2013; also: potency is read from the fitted curve at half-maximal effect; % is scaled to controls: 0 for no effect and ±100 for the full control effect; nearly all actives have a fitted effect of over 55% in size
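Chicken DT40 Tdp1-/- cells stably complemented with human TDP1 were seeded at 400 cells/well with DMSO in place of 20 nM camptothecin. After compound pinning, cells grew at least 48 hr at 37 °C; viability read by CellTiter-Glo luminescence.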
D3 antag = D3 dopamine receptor (human) antagonism. P35462. D3R cells, DiscoveRx beta-arrestin luminescence, antagonist mode; active compounds read low. max response, negative = inhibition, %. 360,000 tested, 2.5% active. AID 652054; in the data active = max response below about -50%; inconclusive = no clear call, values can overlap the other calls; also: % is scaled to controls: 0 for no effect and ±100 for the full control effect
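Cells plated overnight at 1500 cells/well, then exposed to library compounds with dopamine controls for 90 minutes at 37 degrees C. DiscoveRx reagent added for 30–60 minutes at room temperature; luminescence read, quantitative HTS format.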
IL-1B inflam inh = inflammasome signaling inhibition, IL-1 beta readout; 360,000 tested, 4.7% active; activity change, % at 57.5 µM; AID 743279; THP-1 LPS/ATP IL-1B secretion, AlphaLISA, 16 h; active compounds read low; in the data active = activity change below about -50%; inconclusive = mostly about -30% to -49%; also: % is scaled to controls: 0 for no effect and ±100 for the full control effect
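THP-1 cells pretreated 1 hr with compounds (up to 57.5 uM final), then stimulated with LPS (250 ng/mL final) plus ATP (1.25 mM final); secreted IL-1B measured by AlphaLISA after 16 hr, decreased signal indicating inhibition.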
ClpP mod = qHTS Assay for Activators of ClpP; ATP-dependent Clp protease proteolytic subunit (Bacillus subtilis (strain 168)), P80244; purified B. subtilis ClpP, FRET peptide cleavage, 20 min; Potency, µM (doses to about 57.5 µM), without a hit: top-dose activity change, negative = active; 340,000 tested, 1.9% active; AID 651965, 2013; active = well fitted falling curve with a large enough effect; inconclusive = small, poorly fitted or top-dose-only effect; inactive = no such curve, though single readings can be large or run the other way; also: potency is read from the fitted curve at half-maximal effect; the source files actives as falling curves though it sought activators and does not explain the sign; nearly all actives have a fitted effect of over 65% in size
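Buffer: 100 mM Tris/HCl pH8, 100 mM KCl, 0.05% low protease BSA, 2.5% glycerol, 0.01% Tween-20. ClpP 10 microg/mL final; 20 min RT; delta FRET normalized to ADEP and DMSO controls.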
D3 ag = agonists of human D3 dopamine receptor | 410,000 tested, 0.58% active | AID 652048 | max activation, % | D3R DiscoveRx beta-arrestin cells, luminescence, 90 min | P35462; in the data active = max activation above about 30%; also: 0% is about no effect
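Agonist-mode cell screen: cells plated at 1500/well and incubated overnight at 37 °C, then exposed to library compounds for 90 min at 37 °C. Detection reagent was added for 30–60 min at room temperature, and luminescence was read.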
DT40 TDP1 CPT = DT40-hTDP1 cell growth loss with CPT | Potency, µM (top dose mostly 46.2 µM), inactives show at the top dose activity change, negative = growth inhibition, actives largely listed as inhibitors | 420,000 tested, 12% active | chicken DT40 Tdp1-/-;hTDP1 cells + 20 nM CPT, ATP luminescence, 48 h; also: potency is read from the fitted curve at half-maximal effect; % is scaled to controls: 0 for no effect and ±100 for the full control effect; nearly all actives have a fitted effect of over 55% in size
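Cell growth measured by CellTiter-Glo luminescence after a minimum 48 h, 37 C compound exposure with 20 nM CPT in Tdp1-knockout DT40 cells stably expressing hTDP1, seeded 400/well; qHTS titration format.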
An asterisk follows results filed as active; ? = inconclusive; · = no result given. The list is not random: actives were taken first. Their share in the collection is about 21%. Unless noted, calls follow the shape of the dose curve; as a rule, active = well fitted inhibition curve with a large enough effect; inconclusive = small, poorly fitted or top-dose-only effect; inactive = flat fitted curve, though single readings scatter.

SMILES	TDP1 cell noCPT	D3 antag	IL-1B inflam inh	ClpP mod	D3 ag	DT40 TDP1 CPT
CN1CCc2c(OCc3ccc(F)cc3)cccc2C1=O	?	3	-21	·	3	-21%
O=[N+]([O-])c1cccnc1Sc1ccc(F)cc1	-18%	2	-12	·	1	-2%
Cc1c(C(=O)NC2CCCc3ccccc32)oc2ccc(S(=O)(=O)N3CCCC3)cc12 (configuration not stated)	?	-20	36	-1%	-11	8.2µM*
CC(C)Cc1nc2oc3c(=O)[nH]cnc3c2c2c1CCC2	-5%	2	45	11µM*	-3	-22%
Cc1ccc(/C=N/N=C/c2ccc(C)cc2)cc1	-21%	13	-7	2%	2	?
C/C(=N\Nc1nc2ccccc2s1)c1cccs1	?	10	-83*	·	7	?
CO[C@H]1C[C@H](O[C@@H]2/C(C)=C/C[C@@H]3C[C@@H](C[C@]4(CC[C@H](C)[C@@H](C5CCCCC5)O4)O3)OC(=O)[C@@H]3C=C(C)/C(=N/O)[C@H]4OC/C(=C\C=C\[C@@H]2C)[C@]43O)O[C@@H](C)[C@@H]1O	-9%	·	·	·	-3	-17%
CCOc1ccc(C(=O)NCc2nc3cccnc3n2Cc2ccc(F)cc2)cc1OCC	-22%	·	·	-2%	-9	-16%
CC(Nc1nc(-c2ccc(Cl)cc2)cs1)c1nc2cc(Cl)c(N3CCCCC3)cc2n1CCOCCO (configuration not stated)	15µM*	0	-29	-8%	15	16µM*
Cc1ccc(C2(c3noc(CN(C)Cc4cnn(C)c4)n3)CCCC2)cc1	?	-5	-22	·	-4	21µM*
CC1(C(=O)NS(=O)(=O)c2ccccc2Cl)CCN1C(=O)CCc1cccs1 (configuration not stated)	0%	17	8	1%	2	-5%
Cc1ccc(S(=O)(=O)NCC(=O)N/N=C/c2ccccc2O)cc1	6.5µM*	-2	116	·	5	5.2µM*
CN(Cc1ccccc1)CC(O)COc1ccc(CNCCCOc2cccnc2)cc1 (configuration not stated)	?	?	?	1%	-12	?
COc1ccccc1N(Cc1ccccc1)S(=O)(=O)c1cccc(C(=O)Nc2cc(C)ccn2)c1	26µM*	-9	?	-13%	10	?
Cc1ccc(Cl)cc1NC(=O)N1CCC(CN2CCc3ccccc3C2)CC1	-13%	·	·	-12%	-18	-11%
C[C@]12C(=O)N(c3ccc(Cl)cc3)C(=O)N1[C@H]1c3ccccc3OC[C@@H]1[C@H]2c1ccccc1	?	0	-6	0%	-12	?
CCN(CC)CCCNc1ccc2ncn3c4ccc(O)cc4c(=O)c1c23	0.15µM*	7	-93*	1%	-10	0.15µM*
CC(C)(CNC(=O)C1c2ccccc2-c2ccccc21)N1CCOCC1	2%	1	-68*	·	5	9%
COc1ccc(CNC(=O)c2nn(-c3ccccc3C)nc2CO)cc1	?	·	·	1%	4	-21%
Cc1ccc(S(=O)(=O)/N=C(\N)Nc2nc(C)c3ccccc3n2)cc1	-2%	2	-21	-13%	4	-1%
Cc1cc(C)n(NC(=S)NC2CCCCC2)c(=O)c1C#N	-18%	-20	26	2%	-14	-14%
COc1ccc(N2CCN(C(=O)c3ccc(CS(=O)c4cccc(C)c4)o3)CC2)cc1 (configuration not stated)	16µM*	-1	-1	-1%	9	18µM*
COc1ccc(-c2cn3c(n2)sc2cc(C(=O)NCc4ccccc4)ccc23)cc1	?	·	·	?	0	?
O=C1CC[C@@H](OCc2ccccc2)CCN1CC[C@H](Sc1ccccc1)c1ccccc1	18µM*	-4	21	0%	-11	16µM*
Clc1ccc(-c2cccc3nccn23)c(Cl)c1	-27%	16	-2	4%	1	-18%
SMILES	TDP1 cell noCPT	D3 antag	IL-1B inflam inh	ClpP mod	D3 ag	DT40 TDP1 CPT
O=C(CNC(=S)N(CCCN1CCOCC1)Cc1cccs1)NC1CCCCC1	-6%	?	7	2%	-19	-11%
O=C(Nc1ccc(Cl)c(S(=O)(=O)N2CCOCC2)c1)c1ccc2c(c1)OCCO2	?	21	-24	0%	2	?
COc1ccc(CCNC(=O)C2CCN(c3ncnc4c3nc3n4CCCCC3)CC2)c(OC)c1	0%	·	·	1%	-15	11%
CCCN(CCC)C(=O)C1CCN(c2cc(C)nc3c(-c4ccc(Cl)cc4)c(C)nn23)CC1	?	·	·	-8%	4	-27%
COCCOC(=O)c1[nH]c2c(c1C)C(=O)CC(c1ccc(F)cc1)C2 (configuration not stated)	5.8µM*	-3	62	0%	4	3.3µM*
CC(OC(=O)CC1Sc2ccccc2NC1=O)C(=O)NC1CCCC1 (configuration not stated)	-8%	3	-8	1%	14	6%
CC(C)Nc1cc(C(F)(F)F)nc(-c2ccccn2)n1	18µM*	13	-16	-7%	2	18µM*
Cn1c2ccccc2c(=O)c2ccc(F)cc21	?	4	-51*	5%	19	?
O=C(O)c1nn(Cc2ncc(-c3cccc(Cl)c3)o2)c(=O)c2ccccc12	-7%	8	8	·	33*	-16%
CCN(CC)S(=O)(=O)c1ccc(N2CCOCC2)c(NC(=O)C2CCCO2)c1 (configuration not stated)	1%	11	32	-1%	4	-25%
C/C(=C\c1ccccc1)C(=O)Nc1ccc(Cl)cn1	-13%	-4	-7	-1%	-9	-16%
CCc1sc(-c2cc3ccc(O)cc3oc2=O)nc1-c1ccc(C)cc1	-25%	·	·	?	·	?
CCOC(=O)N/N=C/C(Cl)=C/c1ccccc1	?	-3	-53*	·	-4	-26%
COc1ccc(-c2nc3cnc(N4CCNCC4)nc3n(CCc3ccccc3)c2=O)cc1	21µM*	·	·	·	·	?
CC(C)(C)N1C(=O)[C@H]2[C@@H](c3ccc(Br)cc3)N3C(=O)N(c4ccc(Br)cc4)C(=O)[C@@]3(Cc3ccccc3)[C@H]2C1=O	?	-4	-21	-4%	-27	21µM*
C/C=C\C=C\C(=O)N1CC2(CC(c3cccc(NC(=O)CC)c3)=NO2)C[C@H]1C(N)=O (some centres not stated)	9%	-5	35	-2%	26	2%
